For experiment [1], the target named is Bile acid receptor (Homo sapiens) (UniProt Q96RI1). The experiment is described as follows: ATG_FXR_TRANS: Attagene TRANS-FACTORIAL HepG2 Assay for Farnesoid X Receptor (FXR) (AID 2282979).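 Note: hits raise reporter mRNA above DMSO so AC50 marks FXR activation.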 Particulars: HepG2 Attagene TRANS FXR-GAL4 reporter transcription. The gist of the method:
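Transient transfection of HepG2 with multiplexed GAL4-UAS reporter units; exogenous FXR-GAL4 chimera. Dose 24 h → TriZol RNA → oligo(dT) RT → PCR, 6-FAM primer extension, HpaI cut → CE. Gain vs DMSO.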

The target of experiment [2] is Hepatocyte nuclear factor 4-alpha (Homo sapiens) (UniProt P41235). Put plainly: ATG_HNF4a_TRANS: Attagene TRANS-FACTORIAL HepG2 Assay for human Hepatocyte Nuclear Factor 4 alpha (HNF4a) (AID 2282982). The following applies: HepG2 HNF4a transactivation reporter, mRNA readout. The gist of the method: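 Transient MRTU transfection of HepG2, 24 h dosing. Readout: reporter mRNA via RT-PCR + capillary electrophoresis, fluorescence; activity fit upward relative to DMSO control.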

Experiment [3] is described as follows: ATG_M_06_TRANS: Attagene TRANS-FACTORIAL HepG2 Assay for M06 Transcription Factor (Internal Marker) (AID 2282983).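 Note: reporter transcript level by RT-PCR then capillary electrophoresis fluorescence.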 Particulars: HepG2 Attagene TRANS M06 internal marker reporter. The gist of the method:
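Background control endpoint: reporter mRNA from transiently transfected HepG2 after 24 h dosing, detected by RT-PCR with capillary electrophoresis fluorescence. Analysed for gain versus DMSO.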

A short description of experiment [4]: ATG_M_32_TRANS: Attagene TRANS-FACTORIAL HepG2 Assay for M32 Transcription Factor (Internal Marker) (AID 2282984).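 Note: transcript level of a background control reporter unit measured by RT-PCR and capillary electrophoresis.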 The following applies: HepG2 Attagene TRANS M32 internal marker reporter. The gist of the method:
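Read-out: fluorescent reporter cDNA fragments resolved by capillary electrophoresis after RT-PCR of total RNA. Transfected HepG2 cells were exposed to chemical for 24 h. Activity scored in the positive direction relative to DMSO.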

For experiment [5], the target named is Transcriptional activator Myb (Homo sapiens) (UniProt P10242). The experiment is described as follows: ATG_Myb_CIS: Attagene CIS-FACTORIAL HepG2 Assay for human Myeloblastosis (Myb) Proto-Oncogene Transcription Factor (AID 2282986; active = hit-call score of the fitted dose curve at least 0.9, where 1 is the maximum; inactive = score below 0.9). The following applies: HepG2 Attagene CIS-FACTORIAL Myb reporter transcription; actives raise or lower the signal. In outline:
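HepG2 cells were transiently transfected with cis-regulated multiple reporter transcription units reflecting endogenous Myb activity, then exposed to compound for 24 hours. Reporter mRNA was measured by RT-PCR with capillary electrophoresis; bidirectional fitting versus DMSO baseline.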

Experiment [6] deals with Oxysterols receptor LXR-alpha (Homo sapiens) (UniProt Q13133). Put plainly: ATG_LXRa_TRANS: Attagene TRANS-FACTORIAL HepG2 Assay for human Liver X Receptor alpha (LXRa) (AID 2282980). Particulars: HepG2 Attagene TRANS reporter, LXRa transactivation. In outline: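 Transfect HepG2 with GAL4-UAS multiplex reporter constructs (TRANS format, chimeric receptor-GAL4); treat 24 h; extract RNA, reverse-transcribe, PCR-amplify, FAM-label, HpaI-digest; resolve fragments by capillary electrophoresis. Upward response vs DMSO.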

Experiment [7] deals with Oxysterols receptor LXR-beta (Homo sapiens) (UniProt P55055). Put plainly: ATG_LXRb_TRANS: Attagene TRANS-FACTORIAL HepG2 Assay for human Liver X Receptor beta (LXRb) (AID 2282981). Particulars: HepG2 Attagene TRANS GAL4-LXRb reporter, mRNA. The gist of the method:
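Readout: fluorescent reporter mRNA fragments resolved by capillary electrophoresis after RT-PCR. System: transiently transfected human HepG2, exogenous LXRb-Gal4 chimera driving GAL4-UAS reporter, 24 h dosing. Activity fitted upward against DMSO baseline.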

The target in experiment [8] is Nuclear receptor subfamily 4 group A member 2 (Homo sapiens) (UniProt P43354). The experiment is described as follows: ATG_NURR1_TRANS: Attagene TRANS-FACTORIAL HepG2 Assay for human Nuclear Receptor Related Protein 1 (NURR1) (AID 2282985). The following applies: HepG2 Attagene TRANS reporter, mRNA readout. The gist of the method:
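Read-out: reporter mRNA induction by RT-PCR plus capillary electrophoresis with fluorescence detection, after 24 h dosing of transfected HepG2 cells. Exogenous NR-Gal4 chimera activity drives GAL4-UAS reporter; activity fitted upward versus DMSO.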

Inconclusive results are not listed. Activity calls are given as the source filed them. Rule for the calls, unless noted: active = hit-call score of the fitted dose curve at least 0.9, where 1 is the maximum; inconclusive = response in the unintended direction; inactive = score below 0.9.

Bile acid receptor (Homo sapiens), sequence (Q96RI1 whole entry, looked up, the tested form may be a part): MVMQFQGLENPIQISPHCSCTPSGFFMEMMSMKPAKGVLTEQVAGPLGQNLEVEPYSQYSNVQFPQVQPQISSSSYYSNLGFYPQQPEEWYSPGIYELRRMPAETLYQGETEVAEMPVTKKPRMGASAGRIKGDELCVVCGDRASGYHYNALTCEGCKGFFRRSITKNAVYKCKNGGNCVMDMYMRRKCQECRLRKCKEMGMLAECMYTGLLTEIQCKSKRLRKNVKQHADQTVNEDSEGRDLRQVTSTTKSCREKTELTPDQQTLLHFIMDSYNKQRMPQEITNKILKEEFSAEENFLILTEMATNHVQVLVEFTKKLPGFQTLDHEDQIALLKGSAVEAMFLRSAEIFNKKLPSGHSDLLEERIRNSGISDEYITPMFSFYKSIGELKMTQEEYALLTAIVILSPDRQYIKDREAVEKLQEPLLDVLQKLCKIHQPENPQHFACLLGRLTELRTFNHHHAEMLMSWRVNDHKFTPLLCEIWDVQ
Nuclear receptor subfamily 4 group A member 2 (Homo sapiens), sequence (P43354 whole entry, looked up, the tested form may be a part): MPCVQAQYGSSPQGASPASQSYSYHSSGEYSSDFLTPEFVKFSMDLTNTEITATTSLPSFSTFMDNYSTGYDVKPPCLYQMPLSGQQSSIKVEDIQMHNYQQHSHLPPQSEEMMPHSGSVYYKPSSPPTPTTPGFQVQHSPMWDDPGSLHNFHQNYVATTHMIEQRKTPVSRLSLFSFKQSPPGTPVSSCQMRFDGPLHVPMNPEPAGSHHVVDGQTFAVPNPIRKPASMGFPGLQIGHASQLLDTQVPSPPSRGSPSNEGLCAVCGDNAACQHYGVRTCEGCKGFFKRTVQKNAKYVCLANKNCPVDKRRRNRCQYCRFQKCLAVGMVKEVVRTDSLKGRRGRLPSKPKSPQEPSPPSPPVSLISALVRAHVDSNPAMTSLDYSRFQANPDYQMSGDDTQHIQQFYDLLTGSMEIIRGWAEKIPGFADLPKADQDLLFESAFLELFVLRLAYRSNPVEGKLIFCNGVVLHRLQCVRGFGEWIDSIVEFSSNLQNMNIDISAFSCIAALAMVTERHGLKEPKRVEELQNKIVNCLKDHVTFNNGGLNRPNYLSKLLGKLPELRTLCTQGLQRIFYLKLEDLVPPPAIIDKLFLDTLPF
Transcriptional activator Myb (Homo sapiens), sequence (P10242 whole entry, looked up): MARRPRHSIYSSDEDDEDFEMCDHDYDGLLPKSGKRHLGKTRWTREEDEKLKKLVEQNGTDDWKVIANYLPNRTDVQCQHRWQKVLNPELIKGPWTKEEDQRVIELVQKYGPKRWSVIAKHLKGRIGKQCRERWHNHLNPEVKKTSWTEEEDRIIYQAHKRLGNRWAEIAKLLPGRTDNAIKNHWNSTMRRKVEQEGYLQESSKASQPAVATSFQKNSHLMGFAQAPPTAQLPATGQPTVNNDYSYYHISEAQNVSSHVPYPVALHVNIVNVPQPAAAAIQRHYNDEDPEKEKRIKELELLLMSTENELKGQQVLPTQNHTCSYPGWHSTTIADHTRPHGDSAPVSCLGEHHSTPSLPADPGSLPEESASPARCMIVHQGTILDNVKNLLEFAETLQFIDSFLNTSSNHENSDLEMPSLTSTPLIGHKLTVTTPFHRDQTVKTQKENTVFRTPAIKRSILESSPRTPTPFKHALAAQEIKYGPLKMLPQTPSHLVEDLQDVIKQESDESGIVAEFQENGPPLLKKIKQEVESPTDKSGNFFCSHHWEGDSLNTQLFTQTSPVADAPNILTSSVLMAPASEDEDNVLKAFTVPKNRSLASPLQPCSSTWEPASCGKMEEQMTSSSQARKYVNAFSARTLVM
Oxysterols receptor LXR-beta (Homo sapiens), sequence (P55055 whole entry, looked up, the tested form may be a part): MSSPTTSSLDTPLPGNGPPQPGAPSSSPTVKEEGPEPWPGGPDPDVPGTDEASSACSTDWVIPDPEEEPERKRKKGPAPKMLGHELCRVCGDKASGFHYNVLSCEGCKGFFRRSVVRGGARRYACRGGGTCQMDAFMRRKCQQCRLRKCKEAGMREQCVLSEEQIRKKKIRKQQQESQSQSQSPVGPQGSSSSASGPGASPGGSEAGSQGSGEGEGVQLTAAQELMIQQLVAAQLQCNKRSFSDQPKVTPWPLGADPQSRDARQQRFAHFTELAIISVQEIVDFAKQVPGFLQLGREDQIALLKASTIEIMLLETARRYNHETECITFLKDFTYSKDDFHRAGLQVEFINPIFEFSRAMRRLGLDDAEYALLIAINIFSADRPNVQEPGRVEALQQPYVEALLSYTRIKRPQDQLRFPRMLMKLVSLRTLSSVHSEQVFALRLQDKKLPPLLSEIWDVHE
Oxysterols receptor LXR-alpha (Homo sapiens), sequence (Q13133 whole entry, looked up, the tested form may be a part): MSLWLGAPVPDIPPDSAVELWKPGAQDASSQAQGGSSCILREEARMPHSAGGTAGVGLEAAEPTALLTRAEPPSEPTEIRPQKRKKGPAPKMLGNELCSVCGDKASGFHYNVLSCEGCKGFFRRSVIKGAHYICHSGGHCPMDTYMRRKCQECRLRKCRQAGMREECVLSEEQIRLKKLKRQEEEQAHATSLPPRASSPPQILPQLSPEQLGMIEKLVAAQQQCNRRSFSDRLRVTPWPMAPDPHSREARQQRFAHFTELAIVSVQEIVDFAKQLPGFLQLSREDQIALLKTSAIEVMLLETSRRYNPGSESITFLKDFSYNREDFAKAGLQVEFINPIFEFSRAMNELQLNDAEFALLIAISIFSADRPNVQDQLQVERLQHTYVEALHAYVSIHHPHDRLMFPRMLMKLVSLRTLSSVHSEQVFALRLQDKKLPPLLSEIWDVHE
Hepatocyte nuclear factor 4-alpha (Homo sapiens), sequence (P41235 whole entry, looked up): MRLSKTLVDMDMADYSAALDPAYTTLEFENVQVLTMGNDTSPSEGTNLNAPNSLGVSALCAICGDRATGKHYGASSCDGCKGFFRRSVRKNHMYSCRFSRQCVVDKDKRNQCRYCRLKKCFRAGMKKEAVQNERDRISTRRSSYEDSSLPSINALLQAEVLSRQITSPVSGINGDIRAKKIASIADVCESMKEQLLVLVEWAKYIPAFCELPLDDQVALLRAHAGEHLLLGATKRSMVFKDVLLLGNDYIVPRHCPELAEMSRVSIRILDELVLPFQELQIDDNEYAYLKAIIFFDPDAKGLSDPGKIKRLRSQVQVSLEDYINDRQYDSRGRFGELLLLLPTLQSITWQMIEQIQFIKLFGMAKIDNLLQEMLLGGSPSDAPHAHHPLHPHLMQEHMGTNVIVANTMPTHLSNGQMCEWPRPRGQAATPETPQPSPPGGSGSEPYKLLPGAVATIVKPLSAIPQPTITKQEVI

Take `CCCCC/C=C\C/C=C\CCCCCCCC(=O)O`: the outcome in experiment [1], in experiment [2], in experiment [3], in experiment [4] and in experiment [5] was inactive.
Take `O=S(=O)(O)c1ccc(N=Nc2c(O)ccc3ccccc23)cc1`: the result in experiment [6], in experiment [7], in experiment [2] and in experiment [5] was inactive.
For the molecule `CCCCCCCCCCCCCCCCCCOS(=O)(=O)O`, the molecule was classed as inactive in experiment [6], in experiment [7], in experiment [2], in experiment [4] and in experiment [5]. Moreover, the AC50 in experiment [8] is 179 µM (active).
Consider `CN1CCN(C)CC1`, for which the outcome in experiment [1], in experiment [7], in experiment [2], in experiment [8] and in experiment [5] was inactive.
Turning to `C=CC(C)(CCC=C(C)C)OC(=O)C=Cc1ccccc1` (stereo not given), the molecule was classed as inactive in experiment [1], in experiment [7], in experiment [3] and in experiment [5].
As for `Nc1ccc(C(=O)OCCCOC(=O)c2ccc(N)cc2)cc1`, the call in experiment [1], in experiment [2], in experiment [4] and in experiment [5] was inactive.
Take `CC12CCC(CC1)C(C)(C)O2`: the call in experiment [1], in experiment [3] and in experiment [5] was inactive.
Regarding `CCCCCCOc1ccc(N)cc1`, the molecule was classed as inactive in experiment [1] and in experiment [3].
Take `CCCC/C=C/C=C\C=O`: the molecule was classed as inactive in experiment [1], in experiment [7] and in experiment [5].
`CC(C)=CCl`: the call in experiment [1], in experiment [7], in experiment [3], in experiment [4], in experiment [8] and in experiment [5] was inactive.
Turning to `COC(Cc1ccccc1)OC`, the result in experiment [6], in experiment [7], in experiment [2], in experiment [3], in experiment [4] and in experiment [8] was inactive. For the same molecule, in experiment [5], the result was inactive.
As to `CC/C=C\C/C=C\C/C=C\CCCCCCCC(=O)OC`, the outcome in experiment [1], in experiment [2], in experiment [4] and in experiment [8] was inactive.
Regarding `Cc1c[nH]c(=O)[nH]c1=O`, the outcome in experiment [1], in experiment [7], in experiment [2], in experiment [3] and in experiment [5] was inactive.
Turning to `CCCCC(=O)O`, the molecule was called inactive in experiment [1], in experiment [7], in experiment [3] and in experiment [5].
As to `CCc1occc(=O)c1O`, the outcome in experiment [1], in experiment [3] and in experiment [5] was inactive.
Turning to `Cc1ccccc1CCO`, the molecule was classed as inactive in experiment [1], in experiment [2], in experiment [4] and in experiment [5].
On to `CC(=O)/C=C/C1C(C)=CCCC1(C)C` (stereo not given), for which the molecule was called inactive in experiment [1], in experiment [4], in experiment [8] and in experiment [5].
For the molecule `CC(C=O)c1ccccc1` (stereo not given), the result in experiment [1], in experiment [2] and in experiment [5] was inactive.
For `CC(c1cc(C(C)(C)C)cc(C(C)(C)C)c1O)c1cc(C(C)(C)C)cc(C(C)(C)C)c1O`, in experiment [1], the AC50 was 3.42 µM (active). The molecule was classed as inactive in experiment [3], in experiment [8] and in experiment [5].
Turning to `C=CC(=O)O[C@H]1C[C@@H]2CC[C@@]1(C)C2(C)C`, the result in experiment [6], in experiment [7], in experiment [2], in experiment [3], in experiment [8] and in experiment [5] was inactive.
On to `C=CCCCCCCCCOC(C)=O`, for which the molecule was classed as inactive in experiment [1], in experiment [2], in experiment [8] and in experiment [5].
With `CCOC(=O)C1=NOC(c2ccccc2)(c2ccccc2)C1`, the call in experiment [1], in experiment [7], in experiment [3], in experiment [4] and in experiment [5] was inactive.
Take `CCCCc1ccc(Cl)cc1`: the molecule was classed as inactive in experiment [1], in experiment [3], in experiment [8] and in experiment [5].
For `CCC(C)C(=O)OCCc1ccccc1` (stereo not given), the outcome in experiment [1], in experiment [7], in experiment [2], in experiment [3] and in experiment [5] was inactive.
For the molecule `CC1=C(O)C(=O)C(C)O1` (stereo not given), the molecule was classed as inactive in experiment [1], in experiment [7], in experiment [3], in experiment [4], in experiment [8] and in experiment [5].
Regarding `CC(C)(CO)COC(=O)C(C)(C)CO`, the molecule was called inactive in experiment [6], in experiment [7], in experiment [2], in experiment [4] and in experiment [5].
On to `Cc1ccc([N+](=O)[O-])cc1N`, for which the result in experiment [1], in experiment [2] and in experiment [4] was inactive.
On to `CC(C)[N+](C)(CCOC(=O)C1c2ccccc2Oc2ccccc21)C(C)C`, for which the outcome in experiment [1] and in experiment [5] was inactive.
As to `O=C1CCCCCCCCCCCN1`, the result in experiment [6] and in experiment [5] was inactive.
Take `CCCCOC(=O)CCC(C)=O`: the molecule was called inactive in experiment [6], in experiment [2], in experiment [4], in experiment [8] and in experiment [5].
For the molecule `CC(C)c1ccc(O)c(C(C)C)c1`, the molecule was called inactive in experiment [6], in experiment [3], in experiment [4], in experiment [8] and in experiment [5].
Regarding `O=C(O)c1ccc2c(c1)C(=O)OC2=O`, the molecule was classed as inactive in experiment [6], in experiment [3], in experiment [4] and in experiment [5].
Take `CC1CC(=O)CC(C)(C)C1` (stereo not given): the molecule was called inactive in experiment [6], in experiment [7] and in experiment [5].
In the case of `C=C1C[C@H]2[C@@H]3C=C(C)C4=CC(=O)CC[C@]4(C)[C@H]3CC[C@]2(C)[C@@]1(OC(C)=O)C(C)=O`, in experiment [6], the AC50 is 16.6 µM (active). In addition, the result in experiment [7], in experiment [3], in experiment [4] and in experiment [5] was inactive.
In the case of `COc1cc(O)c(C(=O)c2ccccc2)cc1S(=O)(=O)O`, the molecule was classed as inactive in experiment [6], in experiment [2], in experiment [3], in experiment [8] and in experiment [5].
For the molecule `C=CCOC(=O)c1ccc(C(=O)OCC=C)c(C(=O)OCC=C)c1`, the molecule was called inactive in experiment [6], in experiment [3] and in experiment [5].
As for `CCCCCCO`, the outcome in experiment [7], in experiment [2], in experiment [3], in experiment [8] and in experiment [5] was inactive.
As for `CCC(C)N` (stereo not given), the call in experiment [6], in experiment [2], in experiment [3] and in experiment [5] was inactive.
Take `C=C[Si](OCCOC)(OCCOC)OCCOC`: the call in experiment [6], in experiment [7] and in experiment [4] was inactive.
On to `CC1=CC=C(C(C)C)CC1`, for which the molecule was called inactive in experiment [6], in experiment [2] and in experiment [3].
Regarding `CCCCNS(=O)(=O)c1ccc(C)cc1`, the outcome in experiment [6], in experiment [7] and in experiment [5] was inactive.
For `O=C(Cl)c1ccc(C(=O)Cl)cc1`, the call in experiment [6], in experiment [4] and in experiment [5] was inactive.
Turning to `O=C(O)CCC(=O)O`, the call in experiment [6] and in experiment [5] was inactive.

For orientation: AC50 means the concentration at which the activity in the assay is half-maximal.
